SENP8 block-1: blocks the human protease SENP8; 330,000 tested, 1.2% active; inhibition, % at 10 µM; purified SENP8, Z-RLRGG-aminoluciferin cleavage, luminescence; Q96LD8; in the data active = inhibition above about 50%
Target sequence (Q96LD8 whole entry, looked up): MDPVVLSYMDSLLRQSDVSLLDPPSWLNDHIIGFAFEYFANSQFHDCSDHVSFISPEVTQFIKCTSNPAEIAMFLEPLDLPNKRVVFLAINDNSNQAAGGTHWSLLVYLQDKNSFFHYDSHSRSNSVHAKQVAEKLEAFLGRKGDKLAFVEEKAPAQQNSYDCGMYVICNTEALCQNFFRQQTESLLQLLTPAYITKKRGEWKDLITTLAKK
SENP7 block: blocks the human protease SENP7; recombinant SENP7, Z-RLRGG-aminoluciferin luminescence, 40 min; inhibition, % at 5 µM; 330,000 tested, 1.5% active; AID 434973;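 active = inhibition above about 50% at the single test dose, limit read from the data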
Target sequence (Q9BQF6 706-1050 limits assumed): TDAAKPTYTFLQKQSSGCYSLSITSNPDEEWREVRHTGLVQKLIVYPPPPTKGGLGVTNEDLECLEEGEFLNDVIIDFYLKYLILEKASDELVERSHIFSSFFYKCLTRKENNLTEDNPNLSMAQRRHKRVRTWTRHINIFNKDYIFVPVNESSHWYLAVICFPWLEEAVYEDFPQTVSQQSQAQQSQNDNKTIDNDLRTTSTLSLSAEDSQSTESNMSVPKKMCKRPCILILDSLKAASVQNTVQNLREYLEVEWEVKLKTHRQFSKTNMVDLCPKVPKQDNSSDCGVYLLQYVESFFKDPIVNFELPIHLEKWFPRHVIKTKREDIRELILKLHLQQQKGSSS
SENP6 inh: SENP6 protease inhibition; 330,000 tested, 1.8% active; Recombinant SENP6 catalytic domain, aminoluciferin luminescence; inhibition, % at 10 µM;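 active = inhibition above about 50% at the single tested dose, limit read from the data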
LGR2 inh: blocks bursicon-induced cAMP signaling via Drosophila LGR2 | HEK293 LGR2, CRE-luciferase, bursicon-stimulated, 4 h | inhibition, % at 9.99 µM | 380,000 tested, 0.35% active;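 active = drop in luminescence signal, shown as inhibition above about 50% in the replicate tests, limit read from the data, passing the limit was not always enough; inconclusive = probably only some replicates passing the limit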;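 also: agonist challenge used bursicon conditioned medium at about half maximal strength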
SENP8 block-2: inhibitors of human SENP8 protease | Q96LD8 | recombinant SENP8, Nedd8 substrate fluorescence | 360,000 tested, 0.64% active | inhibition, % at 20 µM; in the data active = inhibition mostly above about 40%, no sharp cut-off; inactive = mostly below about 27%
HSP90 inh: HSP90 refolding inhibition in rabbit reticulocyte lysate. luciferase refolding luminescence, 3 h. inhibition, % at 5.6 µM. 290,000 tested, 0.91% active. AID 1789;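 active = inhibition above the screen-wide mean plus 3 SD, computed separately per campaign, cut at about 16% in these data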;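 also: inhibitors lower the luminescence because luciferase stays unfolded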
SENP8 inh conf: SENP8 (human) inhibition, single concentration confirmation; shares compounds with SENP8 block-2; purified SENP8, Nedd8-AMC/pro-Nedd8 cleavage fluorescence, 30 min; inhibition, % at 25 µM; 1,400 tested, 15% active; AID 624319; in the data active = inhibition mostly above about 39%, no sharp cut-off; inactive = mostly below about 34%
Large screens that a line does not name were inactive (follow-up assays come after a bar, where shown). In the library only some 2.3% were active in any assay of this set; here they are far more common.

C#CCOCCOCCOCCNc1nc(N2CCN(C(=O)[C@H](CCCCN)n3cc(CN)nn3)CC2)nc(N2CCN(C(=O)[C@H](CCCCN)n3cc([C@@H](N)CC(N)=O)nn3)CC2)n1	SENP8 block-2 40.2 (no result: SENP8 block-1, SENP7 block, SENP6 inh, HSP90 inh) | SENP8 inh conf inactive
COc1ccccc1NC(=O)N1CC(=O)N2[C@H](CO)[C@H](c3ccc(-c4cccc(C)c4)cc3)[C@@H]2C1	none (no result: SENP8 block-1, SENP7 block, SENP6 inh, SENP8 block-2, HSP90 inh)
Nc1ccc(C2CCCc3nonc32)c2nonc12 (stereo not drawn)	SENP8 block-2 57 (no result: LGR2 inh) | SENP8 inh conf inactive
CC(=O)c1ccc(-n2nnnc2SCC(=O)N2CCc3ccccc3C2)cc1	SENP8 block-2 61 (no result: SENP8 block-1, SENP7 block, SENP6 inh, LGR2 inh) | SENP8 inh conf 79
CC(C)Nc1ccc(C(CC(N)=O)NC(=O)c2ccccc2)cc1[N+](=O)[O-] (stereo not drawn)	SENP8 block-2 44 (no result: LGR2 inh) | SENP8 inh conf inactive
CC(C)C[C@H](NC(=O)N1CC(=O)Nc2ccccc21)C(=O)N[C@H](Cc1c[nH]c2ccccc12)C(=O)O	SENP8 block-2 51 | SENP8 inh conf inactive
COc1ccccc1N(CC(=O)NC1CCCC1)C(=O)c1csnn1	SENP8 block-2 44.7 (no result: LGR2 inh) | SENP8 inh conf inactive
Cc1nonc1OC(C)CNc1ccc([N+](=O)[O-])cc1 (stereo not drawn)	SENP8 block-2 46.1 (no result: LGR2 inh) | SENP8 inh conf inactive
COc1cccc(C(=O)Nc2cc(C)on2)c1	none (no result: SENP8 block-1, SENP7 block, SENP6 inh, HSP90 inh)
CC(=O)N/N=C(\C)C1COc2ccccc2O1 (stereo not drawn)	SENP8 block-2 41 | SENP8 inh conf inactive
O=C(Nc1c(-c2ccccc2)[nH][nH]c1=O)c1ccc(Br)cc1	SENP8 block-2 58 (no result: SENP8 block-1, SENP7 block, SENP6 inh, HSP90 inh) | SENP8 inh conf inactive
O=C(O)C=C(Br)Br	SENP8 block-2 46 | SENP8 inh conf inactive
COc1ccc(O)c(-c2cc(-c3ccccc3Cl)[nH]n2)c1	none
COc1cc(CC(=O)OCC(=O)Nc2cc([N+](=O)[O-])ccc2Cl)cc(OC)c1OC	SENP8 block-2 40 (no result: LGR2 inh) | SENP8 inh conf inactive
C=Cn1ccnc1CC(O)c1ccc(OC)cc1 (stereo not drawn)	SENP8 block-2 43.6 (no result: LGR2 inh, HSP90 inh) | SENP8 inh conf inactive
c1ccc(-c2cc(-c3ccccc3)ncn2)cc1	none (no result: LGR2 inh, HSP90 inh)
CCN(CC)S(=O)(=O)c1ccc(N2CCN(c3cccc(OC)c3)CC2)c([N+](=O)[O-])c1	SENP8 block-2 43 | SENP8 inh conf inactive
C[C@@H]1CN([C@@H](C)CO)C(=O)c2cccc(NS(=O)(=O)c3cn(C)cn3)c2O[C@H]1CN(C)CC1CC1	none (no result: SENP8 block-1, SENP7 block, SENP6 inh, SENP8 block-2, HSP90 inh)
O=C1CN(C(=O)NCC(=O)N[C@@H](Cc2ccccc2)C(=O)O)c2ccccc2N1	SENP8 block-2 46 | SENP8 inh conf inactive
COC/C=C/C1=CC2=CC(=O)C(C)(OC(=O)c3cnc4ccccc4n3)C(=O)C2=CN1CCCCO (stereo not drawn)	SENP8 block-2 55.5 (no result: HSP90 inh) | SENP8 inh conf 45.8
Cc1nn(-c2ccccc2)c(N2CCCC2)c1/C=N/Nc1ccc(S(=O)(=O)Nc2ccccc2)cc1[N+](=O)[O-]	SENP8 block-2 64 | SENP8 inh conf inactive
CC(=O)C1=NN(c2ccccc2)C(c2ccc3c(c2)OCO3)N1c1ccc(N2CCOCC2)cc1 (stereo not drawn)	SENP8 block-2 43.6 | SENP8 inh conf inactive
COc1ccccc1C(=O)N1C[C@@H]2[C@H](c3ccccc31)[C@@H](CO)N2Cc1ccc(F)cc1	none (no result: SENP8 block-1, SENP7 block, SENP6 inh, SENP8 block-2, HSP90 inh)
COc1ccc2c3c(n(C)c2c1)[C@H](CO)N(C(=O)CN1CCOCC1)CC31CCN(C)CC1	none (no result: SENP8 block-1, SENP7 block, SENP6 inh, SENP8 block-2, HSP90 inh)
CC(C)NC(=O)Nc1ccc2c(c1)CC(=O)N([C@@H](C)CO)C[C@H](C)[C@@H](CN(C)Cc1ccc(Oc3ccccc3)cc1)O2	none (no result: SENP8 block-1, SENP7 block, SENP6 inh, SENP8 block-2, HSP90 inh)
C[C@H]1CN([C@@H](C)CO)C(=O)c2cc(C#CC3(O)CCCC3)cnc2O[C@@H]1CN(C)C(=O)Cc1ccncc1	none (no result: SENP8 block-1, SENP7 block, SENP6 inh, SENP8 block-2, HSP90 inh)
Cn1cccc1CNC(=S)Nc1ccccc1Cl	SENP8 block-2 40 | SENP8 inh conf inactive
COc1ccc(/C=N/NS(=O)(=O)c2ccc(C)cc2)cc1OC(=O)c1ccccc1	none (no result: LGR2 inh)
COc1ccc(OC)c(N=Nc2c(O)c3ccccc3[nH]c2=O)c1	none (no result: SENP8 block-1, SENP7 block, SENP6 inh, HSP90 inh)
CCOCCOc1cc(NCc2ccccc2)c2ncn(C(C)C)c2c1	SENP8 block-2 40 (no result: SENP8 block-1, SENP7 block, SENP6 inh, HSP90 inh) | SENP8 inh conf 80
COc1ccccc1CN1CC2(C1)[C@H](c1ccccc1)[C@H](CO)N2Cc1ccccc1	none (no result: SENP8 block-1, SENP7 block, SENP6 inh, SENP8 block-2, HSP90 inh)
C[C@@H]1CN([C@@H](C)CO)C(=O)Cc2cc(NS(C)(=O)=O)ccc2O[C@H]1CN(C)S(C)(=O)=O	none (no result: SENP8 block-1, SENP7 block, SENP6 inh, SENP8 block-2, HSP90 inh)
COc1ccc(S(=O)(=O)N[C@H]2C=C[C@H](CC(=O)N3CCN(c4ccccc4)CC3)O[C@H]2CO)cc1	none (no result: SENP8 block-1, SENP7 block, SENP6 inh, SENP8 block-2, HSP90 inh)
COc1cc(O)c(NC(C)=O)c2nonc12	SENP8 block-2 60 | SENP8 inh conf inactive
CC(=O)Nc1cc([N+](=O)[O-])ccc1N1CCOCC1	none
Cn1c(CNc2ccccc2O)nc2ccccc21	none
Cc1cc(C)c(C(=O)COC(=O)[C@H](C)Nc2ccc(C(F)(F)F)cc2[N+](=O)[O-])c(C)c1	none (no result: LGR2 inh)
COc1ccc(CSc2nnnn2C)cc1[N+](=O)[O-]	SENP8 block-2 48 (no result: LGR2 inh) | SENP8 inh conf inactive
O=C(CS(=O)(=O)Cc1ccccc1)N1CCc2ccccc2C1	SENP8 block-2 50 (no result: LGR2 inh) | SENP8 inh conf 76
Cc1ccoc1C(=O)NCCCNC(=O)c1occc1C	SENP8 block-2 62 (no result: LGR2 inh) | SENP8 inh conf 82
C[C@@H](O)C#Cc1cnc2c(c1)C(=O)N([C@@H](C)CO)C[C@H](C)[C@H](CN(C)C(=O)c1ccccc1)O2	none (no result: SENP8 block-1, SENP7 block, SENP6 inh, SENP8 block-2, HSP90 inh)
COc1ccccc1NS(=O)(=O)c1cc(NC(=O)c2cccc(S(=O)(=O)N(C)C)c2)ccc1N1CCOCC1	SENP8 block-2 32 (no result: HSP90 inh) | SENP8 inh conf inactive
CN1CCN(CC(=O)n2c3c(c4ccccc42)CCCC3)CC1	SENP8 block-2 44 (no result: LGR2 inh) | SENP8 inh conf inactive
C/C=C/c1ccc(C2[C@@H]3CN(C(=O)CN4CCOCC4)C[C@H]2N3)cc1 (stereo partly drawn)	none (no result: SENP8 block-1, SENP7 block, SENP6 inh, SENP8 block-2, HSP90 inh)
Cc1ccc(S(=O)(=O)N[C@H](C(=O)N2CCC(C(=O)N[C@H](C(=O)O)c3ccccc3)CC2)C(C)C)cc1	SENP8 block-2 48 | SENP8 inh conf inactive
O=C(CN(C1CCCCC1)S(=O)(=O)c1ccc(F)cc1)NCC1CCCO1 (stereo not drawn)	SENP8 block-2 46 (no result: SENP8 block-1, SENP7 block, SENP6 inh, HSP90 inh) | SENP8 inh conf inactive
CC(C)c1ccc2oc(-c3ccc(NC(=O)c4ncn[nH]4)cc3)nc2c1	none (no result: LGR2 inh)
